In ChEMBL document CHEMBL3988442, “University of Dundee, Small-Polar-MMV Screening Library” (2021):
Among all 48,000 compounds or so, about 13,000 (27%) showed an effect of 50% or more. This is one part of the list.

The compounds below were run on Wolbachia pipientis (assay: Anti-Wolbachia Cell-Based Screen). Conditions: 5 µM.
Assay type: functional
Parameters: scale not given: in the data most compounds retested in dose-response had high values

| Compound | Percent Effect [%] |
| --- | --- |
| CO[C@H]1CN(Cc2nc3ccccc3n2C)C[C@@]12CCCO2 | 116 |
| COc1ccc(Oc2cccnc2)cc1CN1CCCC1 | 40.81 |
| CCN1CCOCC12CCN(c1nccs1)CC2.O=C(O)C(F)(F)F | -65.58 |
| CC(C)(C)c1cc(=O)n2c(n1)SCC(C(=O)NCc1ccccn1)C2 (stereo not drawn) | 106.1 |
| Cc1cc(C(=O)N2CCNC(=O)C2)c(C)n1Cc1ccccn1 | -1.908 |
| Cn1cccc1-c1cc(C(=O)N2CC(c3cccnc3)C2)[nH]n1 | -4.055 |
| CCOc1cccc(NC(=O)c2cc(C)on2)n1 | 91.67 |
| CCO[C@@H]1CO[C@@]2(CCCN(S(=O)(=O)c3cccnc3)C2)C1.O=C(O)C(F)(F)F | -5.792 |
| c1ccc(SCCN2CCCC(Cn3ccnc3)C2)cc1 (stereo not drawn) | -2.811 |
| CCN1CCN(C2CCN(Cc3nnc(C4CC4)o3)CC2)C1=O | 80.84 |
| Cc1[nH]ccc1C(=O)N1CCCC(c2nccn2Cc2cscn2)C1 (stereo not drawn) | -11.42 |
| CCc1noc(C(C)N2CCN(Cc3ncc(C(C)(C)C)o3)CC2)n1 (stereo not drawn) | -21.42 |
| CNC(=O)CN1CCN(C(=O)Nc2ccc(Cl)cc2F)CC1 | 0.4531 |
| COCC1CN(Cc2ccc(C)s2)Cc2nnn(C)c21.O=C(O)C(F)(F)F (stereo not drawn) | 106 |
| CCOc1cc(C(=O)N2CCCC(c3cc(C(N)=O)[nH]n3)C2)ccn1 (stereo not drawn) | -0.59 |
| NC[C@H]1CC[C@H](C(NC(=O)CC2CCCCC2)c2ccccn2)CC1 (stereo partly drawn) | 140.5 |
| O=C(c1ccc2[nH]cnc2c1)N1CCC(Oc2cccnc2)CC1 | -0.01073 |
| CS(=O)(=O)CCC(=O)NC1CC(c2ccccc2Cl)C1 (stereo not drawn) | -3.689 |
| Cc1nc(N2CCCC2)nc2c1CN(C(=O)c1ccco1)CC2 | 4.912 |
| CC(=O)c1cc(CC(=O)N2CCCC2c2nc(C(C)C)no2)cs1 (stereo not drawn) | -13.65 |
| CCc1nc(C)sc1CN1CC[C@@](O)(C2CC2)[C@H](C)C1 | 90.8 |
| O=C(Nc1ccccc1-c1ccccc1)N1C[C@@H]2CNC[C@]2(C(=O)O)C1 | -1.582 |
| Cn1cncc1-c1nnc([C@H]2CCN(CC3CCCCC3)C2)o1 | -8.237 |
| CCOC1COC2(CCN(C(=O)c3cccc(C)n3)CC2)C1.O=C(O)C(F)(F)F (stereo not drawn) | 94.67 |
| O=S(=O)(C1CC1)N1CCC2(COCc3cnc(N4CCOCC4)nc32)C1 (stereo not drawn) | -0.8991 |
| C[C@]1(O)CN(Cc2ccc(C(=O)O)cc2)CC[C@@H]1Oc1cccc(F)c1 | 71.72 |

| Compound | Percent Effect [%] |
| --- | --- |
| Cn1cnnc1CCNC(=O)c1ccccc1OC1CCC1 | -17.05 |
| Cc1cnn(CCNCC(=O)NCC2(c3ccccc3)CCC2)c1 | 6.79 |
| CCN(Cc1nc(COC)no1)C(=O)CCNC(=O)c1ccccc1F | -2.73 |
| CC1(Cc2ccc(Cl)cc2)Cc2cc(CCC(=O)O)ccc2O1 (stereo not drawn) | 128.5 |
| O=C(c1cccc2ncccc12)N1CCCN(c2cccnn2)CC1 | -3.765 |
| O=C(CN1CCCCC1Cn1cncn1)NCCC1=CCCCC1 (stereo not drawn) | -14.45 |
| Cc1nc(-c2ccccc2)sc1C(=O)N(C1CC1)C1CC(=O)NC1=O (stereo not drawn) | -7.701 |
| NC1(c2nc(-c3cccs3)cc(=O)[nH]2)CCCC1 | 0.7263 |
| O=c1ccc2c(n1CC1CC1)CCN(c1ncccn1)CC2 | 91.07 |
| O=C(CCn1ccccc1=O)Nc1ccc(I)cc1 | -0.04239 |
| O=C(O)C(F)(F)F.O=C1CC[C@]2(CC[C@@H](NC3CCOCC3)CC2)N1Cc1ccccc1 | -21.38 |
| CCn1ccnc1CN(C)c1cc(N(C)C)ncn1 | 12.61 |
| FC(F)(F)CCc1ccnc(N2CCN(CCc3ccncc3)CC2)n1 | -22.6 |
| Cc1nccc(N2CCCC(C)(c3[nH]ncc3C(N)=O)C2)n1 (stereo not drawn) | 108.3 |
| O=C(O)C(F)(F)F.O=C(c1cnccn1)N1CCC(F)(F)C2(CCN(c3ccccn3)C2)C1 (stereo not drawn) | -12.88 |
| CS(=O)(=O)NCCn1ccc(-c2cccs2)n1 | -6.394 |
| CCCc1cc(C(=O)N2Cc3ccccc3C2)[nH]n1 | 5.853 |
| CN1C[C@H]2CCN(C(=O)NC3CCCC3)CC[C@H]2S1(=O)=O | 24.31 |
| CCOc1cccc(C2CC(=O)NCc3nc(N)sc32)c1 (stereo not drawn) | 2.31 |
| CC(O)(CN1CCN(CCO)CC1)c1cccc(C(F)(F)F)c1 (stereo not drawn) | 117 |
| CCNC(=O)CCC(=O)Nc1nc(C)c(Cc2ccc(F)cc2)s1 | -19.82 |
| Cc1csc(N2CCCN(C(=O)c3c(C)oc(C)c3C)CC2)n1 | 12.08 |
| CC(C)(O)CCc1cccc(C(=O)NCc2cnn3cccnc23)c1 | 6.543 |
| CSc1ccccc1CN1C[C@H]2C(=O)N(CC3CC3)C[C@@]2(C(=O)O)C1 | 6.148 |
| OC1(CN2CCCC2)COCCN(c2ncnc3[nH]ccc23)C1 (stereo not drawn) | 7.822 |
| Cc1cc(C(=O)N2CCCC3(COCCN(CCN(C)C)C3)C2)no1.O=C(O)C(F)(F)F.O=C(O)C(F)(F)F (stereo not drawn) | -4.031 |

| Compound | Percent Effect [%] |
| --- | --- |
| Cc1cc(C)c2nc(CN3CCC(CN)CC3)cc(O)c2c1 | -3.326 |
| Cc1ccoc1C(=O)N1C[C@H]2CCC[C@@]2(COCc2ccncc2)C1.O=C(O)C(F)(F)F | 6.221 |
| CC(C)(C)C(=O)NCCn1ccc(-c2ccncc2)n1 | -1.821 |
| Cc1ccc(CNC(=O)CCSCc2csc(C)n2)cn1 | -0.6284 |
| CN1C[C@H](O)[C@]2(CCN(Cc3ccc(OC(F)(F)F)cc3)C2)S1(=O)=O | 118.4 |
| CCc1nc(C)c([C@H]2CN(C)C[C@@H]2C(=O)NCc2ccccc2OC)[nH]1 | -8.879 |
| CN1CCC(Cc2noc(-c3cccc(OCC(N)=O)c3)n2)CC1 | 14.54 |
| Cc1ccc(C(=O)NCC2(O)CCOCC2)cc1F | -12.72 |
| CCOCc1nc(CSc2ccncc2)n(C2CCN(C)CC2)n1 | 13.12 |
| Cc1nn(C)cc1CNCc1ccc(N(C)C)cc1 | 119.7 |
| COCCN1CCO[C@@H]2CN(Cc3ccc(C)o3)C[C@@H]2C1.O=C(O)C(F)(F)F.O=C(O)C(F)(F)F | 4.147 |
| Cc1nc(CN(C)C(=O)Nc2cccc(COC(C)C)c2C)no1 | -7.168 |
| CN(C)c1ncc(-c2cccc(C(N)=O)c2)c(C2CNCCO2)n1.Cl (stereo not drawn) | 103.6 |
| O=C1CN(Cc2ccc3ccccc3n2)CCN1C1CCCC1 | 128.2 |
| Cc1nn(C)cc1-c1ccnc(N2CCCN(CC(C)C)CC2)n1 | 87.41 |
| O=C(CC1CCCCC1)NC1CCCc2nc(N3CCOCC3)ncc21 (stereo not drawn) | 100.9 |
| O=C(Nc1nncs1)N1CCCN(C2CCCC2)CC1 | -1.803 |
| CCn1c(C2CCNCC2)nn(CCn2ccc(C)n2)c1=O | 83.74 |
| Cc1nc(NC2CCOCC2)cc(C2CCN2S(C)(=O)=O)n1 (stereo not drawn) | 120.8 |
| CC(C)c1nc(N2CC(N3CCCCC3C)C2)c2cnn(C)c2n1 (stereo not drawn) | 11.15 |
| O=C(Cc1csc(-c2ccco2)n1)N1CCN(c2cnccn2)CC1 | 16.12 |
| O=C1CSc2ccccc2N1CC(=O)N1CCCCC1c1nccs1 (stereo not drawn) | 2.391 |
| NCC1CCN(c2nc(C3CCCC3)nc3c2CCNCC3)C1 (stereo not drawn) | 9.164 |
| COc1ccc(F)cc1C(=O)N1C[C@H]2C[C@H](OC)C[C@H]2C1 | 117.3 |
| COCCN1CCC2(CCCN(C(=O)c3ccoc3C)C2)C1=O (stereo not drawn) | -2.249 |
| O=C(Nc1ccc2c(c1)OC1(CCCCC1)O2)c1ccc(=O)[nH]n1 | 13.01 |

| Compound | Percent Effect [%] |
| --- | --- |
| CN(C(=O)CCOc1ccccc1)C1CCN(CC2CCOC2)CC1 (stereo not drawn) | -10.27 |
| O=C(NCc1cn2c(n1)CN(Cc1cccc(F)c1)CC2)C1CCC1.O=C(O)C(F)(F)F | -4.288 |
| Cc1ccc2cc(CNCCCO)c(=O)[nH]c2c1 | -12.61 |
| CSCCCN1CCCC(Cn2ccnc2)C1 (stereo not drawn) | 13.29 |
| Cc1ncsc1CNc1cc(N2CCCC2CO)ncn1 (stereo not drawn) | 92.3 |
| Cn1cc(NC(=O)c2cc[nH]n2)cc(Cl)c1=O | -6.664 |
| CC(C)NC(=O)NCc1nnc2n1C(C(=O)N(C)C)CC2 (stereo not drawn) | 107 |
| Cc1cc(C(=O)N2CCC(c3nccn3Cc3ccccn3)CC2)no1 | -9.373 |
| Cc1cc(N(C)Cc2cc(C(C)(C)C)n[nH]2)nc(-c2cccnc2)n1 | -3.665 |
| Cc1cc(NC(C)C(=O)NCc2ccccc2)nc(-c2ccncc2)n1 (stereo not drawn) | 6.15 |
| Cc1ccsc1CN(C)CCc1scnc1C | 3.291 |
| Cc1ccc(CN2CCC3(CC(C(=O)NCC4CC4)=NO3)C2)cc1C (stereo not drawn) | 21.96 |
| CS(=O)(=O)N1CCCC(n2nnn(-c3ccccc3)c2=O)C1 (stereo not drawn) | 149.4 |
| CNC(=O)[C@H]1C[C@@H]2CN(C(=O)c3ccncc3)C[C@@H]2N1S(C)(=O)=O.O=C(O)C(F)(F)F | 89.45 |
| CC(=O)N1CCC(CN2CCN(Cc3nccn3C)C(C)C2)CC1 (stereo not drawn) | -3.409 |
| CC(C)c1cc(C(=O)N2CCN(CC3CC3)[C@@H]3CS(=O)(=O)C[C@@H]32)no1 | 5.38 |
| Cc1cc(NC(=O)CCCn2ccnc2C)nc(C(C)C)n1 | -7.681 |
| COCCN1CCC(CN(Cc2ccncc2)C2CCC2)CC1 | 3.665 |
| Cc1[nH]ncc1CCCNC(=O)Nc1ccc2c(c1)OC1(CCCC1)O2 | -12.99 |
| COc1cc(CNCc2c(C)nn(C)c2N(C)C)ccn1 | -5.351 |
| COc1ccc2c(C)nc(N3CCN([C@H]4CCCC[C@@H]4O)CC3)nc2c1 | -5.01 |
| CC(=O)NCCC1CCN(c2nc(C(C)(C)C)nc3c2cnn3C)CC1 | -2.953 |
| Cc1cc(CN2C[C@H](N3CCOCC3)[C@@H]3OCCC[C@@H]32)oc1C.O=C(O)C(F)(F)F.O=C(O)C(F)(F)F | -6.636 |
| CCc1ncc(C(=O)N(C)C2Cc3ccccc3C2)cn1 | 0.7414 |
| CCCN1CCC(Cc2noc(-c3ncccc3C)n2)CC1 | 80.84 |
